D2 PAM-1: positive allosteric modulators of human D2 dopamine receptor. P14416. HEK293 T-REx D2, calcium flux, EC20 dopamine potentiation. potentiation, % at 10 µM. hit rate 0.34% among 340,000;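 active = potentiation over 3 SD above the plate norm, cut at about 30% in these data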
Target sequence (P14416 whole entry, looked up): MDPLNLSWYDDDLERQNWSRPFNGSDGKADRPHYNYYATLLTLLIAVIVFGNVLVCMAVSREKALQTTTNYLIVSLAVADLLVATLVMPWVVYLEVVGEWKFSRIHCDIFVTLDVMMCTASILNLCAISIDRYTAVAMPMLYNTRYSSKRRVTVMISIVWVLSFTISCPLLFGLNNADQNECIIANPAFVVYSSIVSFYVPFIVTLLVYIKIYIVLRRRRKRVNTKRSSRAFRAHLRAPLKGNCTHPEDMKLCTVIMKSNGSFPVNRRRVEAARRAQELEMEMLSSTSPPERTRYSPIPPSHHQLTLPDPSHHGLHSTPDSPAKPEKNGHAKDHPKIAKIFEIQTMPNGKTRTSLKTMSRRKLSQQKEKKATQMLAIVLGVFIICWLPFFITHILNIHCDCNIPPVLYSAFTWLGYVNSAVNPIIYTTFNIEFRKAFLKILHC
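Tetracycline-induced HEK293 T-REx cells force-coupled to calcium signalling expressed D2; compounds were pin-added after a 10 s baseline, read kinetically 180 s, then an EC20 dopamine challenge followed with a further 180 s calcium read.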
D2 ag-1: activates the human D2 dopamine receptor; DiscoveRx PathHunter D2 beta-arrestin, luminescence, 90 min; 100% = 57 uM dopamine signal; hit rate 0.084% among 360,000; AID 624465; activation, % (concentration not given with the values); in the data active = activation above about 40%
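DiscoveRx PathHunter D2 beta-arrestin cells (2,100/well) attached overnight, then compound-stimulated 90 min at 37 C in HBSS/10 mM HEPES/0.1% Tween-20 buffer; beta-galactosidase complementation read by luminescence after 1 h at ambient temperature. Dopamine 57 uM final (EC100) as control.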
D2 ag-2: D2 dopamine receptor (human) agonism; P14416; HEK293 T-REx D2 cells, calcium flux agonist mode; activation, % at 2 µM; hit rate 0.53% among 340,000; AID 485358;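 active = activation over 3 SD above normal in the single-dose calcium agonist read, cut at about 30% in these data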
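Calcium-flux readout, 1 cycle/sec over 180 s following compound pin transfer, in inducible HEK293 Trex D2 cells (force-coupled); dopamine controls included. Positive calcium responses during this window marked compounds as potential agonists.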
D2 antagonist: antagonists of human D2 dopamine receptor. inhibition, % at 10 µM. AID 485344. HEK293 TREx D2 cells, calcium flux, dopamine EC80. P14416. hit rate 2% among 340,000; in the data active = inhibition above about 30%; inactive = below that, where a call was filed
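Inhibition of EC80 dopamine-driven calcium flux, recorded kinetically, defines activity here; cells are a tetracycline-induced HEK293 T-REx line expressing force-coupled D2.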
D2 PAM-2: human D2 receptor positive allosteric modulation; P14416; potentiation, % (test concentration not listed); hit rate 0.23% among 360,000; DiscoveRx D2 beta-arrestin cells, luminescence, 90 min; 100% = 57 uM dopamine signal; in the data active = potentiation above about 50%
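PathHunter beta-arrestin assay in DiscoveRx D2 cells. Compounds were added with an EC20 of dopamine (50 nM final) for 90 min at 37 deg C. Luminescence was read 1 h after detection reagent, with 57 uM dopamine as the EC100 control.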
Of the large screens only hits and unclear results are named; the others gave an inactive call; ! = not active in a repeat. Sampled rows, rich in hits. Any-hit rate of the full collection: about 2.4%.

CC(C)Oc1ccc(C(=O)N(Cc2ccc(N(C)C)cc2)Cc2ccco2)cc1	none (no result: D2 ag-1, D2 antagonist, D2 PAM-2)
O=C1Cc2ccccc2C(c2ccc(Cl)cc2)N1 (stereo unspecified)	none
COc1ccccc1CNCC(=O)NCc1ccc(C)cc1	D2 antagonist 52.4
CCC1CCCCN1CCCCOc1cccc(Cl)c1 (stereo unspecified)	D2 antagonist 55
O=C(Nc1ccc(OCc2cc(=O)n3c4c(sc3n2)CCCC4)cc1)c1cccc(F)c1	none (no result: D2 ag-1, D2 ag-2, D2 antagonist, D2 PAM-2)
Cc1noc(C)c1S(=O)(=O)N1CCN(c2ccccc2)CC1	D2 antagonist 38.4
CCCCN(C)CCN1C(=O)C2C(C(=O)Nc3cccc(OC)c3)C3C=CC2(O3)C1C(=O)NC1CCCCC1C (stereo unspecified)	none
COC(=O)c1ccc(OCC(O)CN2CCN(C(=O)c3ccco3)CC2)cc1 (stereo unspecified)	D2 ag-1 inconclusive
Nc1ccc2nc3c(=O)n(CCc4ccccc4)c(=O)[nH]c3nc2c1	D2 ag-2 94.9
Cc1cc(C)n2nnnc2n1	D2 antagonist 38.3
COc1ccc(-n2nnnc2-c2cccc(OC)c2)cc1	D2 antagonist 36
CN1CCN(C(=O)CSc2nc(-c3ccco3)cc(C(F)(F)F)n2)CC1	none
CCOC(=O)Nc1sc2c(c1C#N)CCCC2	none
O=C1CC(NS(=O)(=O)c2ccc([N+](=O)[O-])cc2)CN1c1cccc(F)c1 (stereo unspecified)	D2 PAM-1 42
Fc1ccc(N/N=C2/CC(c3ccccc3)Oc3ccccc32)c(F)c1 (stereo unspecified)	D2 PAM-2 82.0
COc1ccc(CCNC(=O)C2Cc3ccccc3C(=O)O2)cc1 (stereo unspecified)	none
O=C1Nc2ccccc2/C1=C/c1ccccc1Cl	none
Cn1nc(C(=O)OCC(=O)N2CCc3ccccc32)c2ccccc2c1=O	D2 PAM-1 32
O=[N+]([O-])c1ccccc1OCCCNCc1ccccc1	D2 antagonist 38
Cc1cccc(-n2ncc(C(=O)NCc3ccco3)c2C2CCN(C(=O)OC(C)(C)C)CC2)c1	none (no result: D2 ag-1, D2 antagonist, D2 PAM-2)
OC1CCN(Cc2ccc(OCc3ccccc3)cc2)CC1	none
COc1cccc(CNCc2cccc(Br)c2)c1OC	D2 antagonist 35.7
COc1cc(OC)cc(C(=O)NCC(=O)Nc2ccc(OC)c(Cl)c2)c1	D2 antagonist 37
CC1=CC(C)(C)Nc2ccc(OC(=O)CCN3C(=O)c4ccccc4C3=O)cc21	D2 ag-1 inconclusive, D2 PAM-2 131
O=C(/C=C/c1ccco1)Nc1cc(Cl)ccc1C(=O)O	D2 antagonist 34
CCOc1ccccc1CNC(=O)Cn1nc(C)c2nn(-c3ccc(Cl)cc3)c(C)c2c1=O	none (no result: D2 ag-1, D2 antagonist, D2 PAM-2)
CCOc1ccc(Nc2nn(-c3ccc(OC(F)(F)F)cc3)nc2C(C)=O)cc1	none (no result: D2 ag-1, D2 antagonist, D2 PAM-2)
O=C(O)CCCCCNS(=O)(=O)/C=C/c1ccccc1	none
CCCN1CCC(NC(=O)Cc2ccccc2C)CC1	none
Cc1cc(C)cc(NC(=O)c2cccc(NC3=NC4CS(=O)(=O)CC4S3)c2)c1 (stereo unspecified)	D2 antagonist 34
COc1ccc(-c2[nH]ncc2CN2CCC(O)(c3ccc(Cl)cc3)CC2)cc1	none
CCOC(=O)c1[nH]c2ccccc2c1NC(=O)c1cc(OC)c(OC)c(OC)c1	none (no result: D2 PAM-1, D2 ag-2, D2 antagonist)
C(=Nc1ccc(Nc2ccccc2)cc1)c1ccc2ccccc2c1	D2 PAM-2 52.0
CC1CCCN(CCC(=O)c2ccc(Br)cc2)C1 (stereo unspecified)	none
O=C(NCc1ccccc1Cl)c1ccc2c(c1)N(Cc1ccccc1)C(=O)c1ccccc1S2	none (no result: D2 ag-1, D2 antagonist, D2 PAM-2)
CC(=O)N1CCN(Cc2nc3scc(-c4ccccc4)c3c(=O)[nH]2)CC1	none (no result: D2 ag-2, D2 antagonist)
COc1ccc(NC(=O)c2ccc3c(c2)C(=O)N(CC2CCCO2)C3=O)c(OC)c1 (stereo unspecified)	D2 PAM-1 37
CN1CCN(Cc2cccc(Oc3ccccc3)c2)CC1	none
COc1ccc(NC(=O)c2ccc3c(c2)C(=O)N(CC2CCCO2)C3=O)cc1 (stereo unspecified)	none
CC(C)Oc1ccc(CCC(=O)N/N=C/c2ccc3c(c2)OCO3)cc1	none
CN(C)CC/C=C1/c2ccccc2CS(=O)(=O)c2ccccc21	none (no result: D2 PAM-1, D2 ag-2, D2 antagonist)

Screening results from PubChem.
